Experimental data published in PubChem BioAssay AID1688 (National Center for Advancing Translational Sciences (NCATS), 2009).
Hit rate of the full screen: of about 220,000 compounds, about 2,400 (1.1%) were called active. A call without a number means that no potency is given here. Inconclusive results (about 7%) are left out. Calls come from the whole dose curve; as a rule, active = well fitted inhibition curve with a large enough effect; inconclusive = small, poorly fitted or top-dose-only effect, or effect the other way; inactive = no such curve, though single readings can be large or run the other way. Many of the other results were omitted from the sample, so actives are more common in it than they were.
Potency is the fitted concentration of half-maximal effect.

Experiment: qHTS Multiplex Assay to Identify Dual Action Probes in a Cell Model of Huntington: Aggregate Formation (GFP); note: nearly all actives have a fitted effect of over 60% in size
Conditions: PC12 HttQ103-GFP aggregates, Acumen cytometry, 40 h; series mostly up to 9.22 µM
How it was run: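 PC12 cells with ecdysone-inducible HTT exon1 Q103-GFP, induced by 100 nM tebufenozide, given compounds in a concentration series. GFP aggregates (1–25 um, 6 SD above background) counted in lysates by laser-scanning cytometry, 488 nm excitation.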
With `Cn1cc(S(=O)(=O)NC(c2ccccc2)c2ccccc2)c(=O)n(C)c1=O` the Potency was “inactive”. In the case of `CCOc1ccccc1N1CN(Cc2ccccc2)CNC1=S`, the Potency is reported as “inactive”. For `O=C(NNS(=O)(=O)Cc1ccccc1)c1ccc([N+](=O)[O-])cc1`, the Potency was “inactive”. With `Cn1nccc1CNC(=O)c1ccnn1C` the Potency was “inactive”. In the case of `O=C(Cc1ccc(Cl)c(Cl)c1)Nc1ccc(SC(F)F)cc1`, the Potency is reported as 12.6 µM (active). For `CN(C)/C=C/c1c(C#N)c(=O)ncn1Cc1ccccc1`, the Potency was “inactive”. With `Cc1ccc(NC(=O)c2ccc(S(=O)(=O)NCC3CCCO3)cc2)cc1C` (configuration not stated) the Potency was “inactive”. For `COc1ccccc1CNC(=O)CCn1c(=O)sc2ccccc21`, the Potency was “inactive”. With `CCOC(=O)c1c(NC(=O)NC(C)(C)C)sc2c1CCN(C)C2` the Potency was “inactive”. In the case of `C#CCNc1ccc(C(=O)OCC)cc1`, the Potency is reported as “inactive”. For `N#Cc1ccc(C(=O)Nc2nc(-c3cccs3)c(C(=O)C(F)(F)F)s2)cc1`, the Potency was 2.82 µM (active). With `CC(=O)Nc1ccc(C(=O)/C=C/c2ccc[nH]2)cc1` the Potency was 11.2 µM (active). With `Cc1ccc(NC(=O)C/C(N)=N/O)cc1Cl` the Potency was “inactive”. With `Cc1cc(=O)[nH]c(S)c1C#N` the Potency was “inactive”. For `Cn1c(SCC(=O)N2CCCc3ccccc32)nc2ccccc2c1=O`, the Potency was 7.94 µM (active). With `Cc1cc(C)cc(NS(=O)(=O)c2ccc(F)cc2)c1` the Potency was “inactive”. In the case of `COC(=O)c1ccccc1NC(=O)CSc1nnnn1C`, the Potency is reported as “inactive”. For `Cc1ccc(N2C(=O)CN=C2Nc2nc(C)cc(C)n2)cc1`, the Potency was “inactive”. In the case of `CCN(CC)C(=O)c1sc(NC(=O)c2ccco2)c(C#N)c1C`, the Potency is reported as “inactive”. In the case of `Cc1cc(Cl)ccc1NNC(=O)c1snnc1C`, the Potency is reported as “inactive”. In the case of `O=C(CCCO)N/N=C/c1cc(Br)ccc1O`, the Potency is reported as 7.94 µM (active). For `CC(C)Sc1nnc([C@H](Cc2ccccc2)NC(=O)OC(C)(C)C)o1`, the Potency was “inactive”. With `O=S(=O)(c1ccc(F)cc1)N1CC=C(c2ccccc2)CC1` the Potency was “inactive”. In the case of `O=C(N/N=C/c1cccc([N+](=O)[O-])c1)c1ccncc1`, the Potency is reported as “inactive”. With `CCOC(=O)CNC(=O)CSc1nnnn1-c1cc(C)ccc1C` the Potency was “inactive”. In the case of `COc1ccc(OCCC(=O)c2ccc(OC)cc2)cc1`, the Potency is reported as “inactive”. With `c1ccc2c(c1)OCC(CNc1ncnc3nc[nH]c13)O2` (configuration not stated) the Potency was “inactive”. For `COc1ccc(-c2nn(C)c(=O)c3ccccc23)cc1NC(=O)COc1ccccc1`, the Potency was “inactive”. For `c1ccc(-c2nc(NCc3ccco3)c3ccccc3n2)cc1`, the Potency was “inactive”. For `Cc1ccc(NNC(=O)c2cccs2)cc1Cl`, the Potency was “inactive”. For `CCn1c2ccccc2c2cc(NC(=O)CNC)ccc21`, the Potency was “inactive”. In the case of `Cc1cc(Cl)c(S(=O)(=O)NCC2CCCO2)cc1OCC(N)=O` (configuration not stated), the Potency is reported as “inactive”. In the case of `OCC(CO)(CO)NCc1ccc(-c2ccccc2)cc1`, the Potency is reported as 11.2 µM (active). With `O=C(c1c(Cl)cccc1Cl)N1CCN(c2cccc3[nH]ccc23)CC1` the Potency was “inactive”. With `O=C(Nc1cc(C(F)(F)F)ccc1Cl)c1cc(C2CC2)on1` the Potency was “inactive”. With `CC(C)(C)C(=O)NNC(=O)c1ccc(Oc2cc(Cl)cc(Cl)c2)o1` the Potency was “inactive”. With `Cc1nnc(-c2ccc(Oc3ccc(C)c(C)c3)c([N+](=O)[O-])c2)o1` the Potency was 11.2 µM (active). For `CCOc1cc2c(Cl)ncnc2c(OCC)c1OCC`, the Potency was “inactive”. For `COc1cccc(-c2nnc(NC(=O)c3ccc(S(=O)(=O)N(CC(C)C)CC(C)C)cc3)o2)c1`, the Potency was 5.01 µM (active). For `Cc1nc(=O)c(-c2ccccc2)c(C)n1-c1ccc(Br)cc1`, the Potency was “inactive”. With `COc1cc(OC)c(OC)cc1/C=N/Nc1ncnc2c1[nH]c1ccc(C)cc12` the Potency was “inactive”. With `O=C1CCCC(O)=C1N=Nc1ccc(S(=O)(=O)N2CCOCC2)cc1` the Potency was “inactive”. In the case of `CC(NC(=O)C(C)(C)C)C(c1cccs1)N1CCN(Cc2ccccc2)CC1` (configuration not stated), the Potency is reported as “inactive”. In the case of `O=C(CSc1ncn[nH]1)Nc1ccnc2ccccc12`, the Potency is reported as 11.2 µM (active). For `CC1CC(=O)Nc2ccccc2N1S(=O)(=O)c1cccs1` (configuration not stated), the Potency was “inactive”. In the case of `Cc1ccc(NC(=O)c2ccc(CSc3ncnc4nc[nH]c34)cc2)c(C)c1`, the Potency is reported as “inactive”. For `O=C(O)c1cccnc1Sc1ncnc2sc3c(c12)CCC3`, the Potency was “inactive”. In the case of `CCOc1cc(N2CCOCC2)c(OCC)cc1NC(=O)c1ccc(C)s1`, the Potency is reported as “inactive”. In the case of `Cc1nc2ccccc2c(-c2ccccc2)c1C(=O)c1ccccc1`, the Potency is reported as “inactive”. With `c1ccc(Cc2cc[n+](Cc3ccccc3)cc2)cc1` the Potency was “inactive”. For `Cc1cc(-c2ccccc2)n2nc(C)c(-c3ccccc3)c2n1`, the Potency was “inactive”. With `O=C(COc1ccccc1[N+](=O)[O-])N/N=C/c1ccc[nH]1` the Potency was “inactive”. For `Cc1cc2ncn(CCCCOc3ccccc3)c2cc1C`, the Potency was 11.2 µM (active). With `CN(c1ccccc1)S(=O)(=O)c1cc(C(=O)Nc2nc3ccccc3[nH]2)ccc1Cl` the Potency was 11.2 µM (active). In the case of `CC1(C)CC(=O)c2ccc(O)cc2O1`, the Potency is reported as “inactive”. In the case of `O=c1c2c(ncn1Cc1ccccc1)nc1n2CCC1`, the Potency is reported as “inactive”. In the case of `O=C(O)CC1=C(Nc2ccccc2)C(=O)N(c2ccccc2)C1c1ccc(Cl)cc1` (configuration not stated), the Potency is reported as “inactive”. In the case of `CC(CO)(CO)NC(=O)c1ccc(=O)[nH]n1`, the Potency is reported as “inactive”. For `CCCCCCc1cc2cc(-c3nnc(-c4ccccc4)o3)c(=O)oc2cc1O`, the Potency was 5.01 µM (active). For `CCc1ccc(NC(=O)N2CCN(c3ccccc3)CC2)cc1`, the Potency was “inactive”. For `CCOC(=O)N1CCN(C(=O)c2cc3c(-c4ccc(Cl)cc4)nn(C)c3s2)CC1`, the Potency was “inactive”. In the case of `CC(C)(C)n1cnnc1Sc1ccc([N+](=O)[O-])cn1`, the Potency is reported as “inactive”. With `Cc1ccc(NC(=O)Cn2nc(C)c3ccccc3c2=O)c(C)c1` the Potency was “inactive”. For `CCOC(=O)N1CCN(Cc2nc3c(c(=O)n(C)c(=O)n3C)n2Cc2ccccc2)CC1`, the Potency was “inactive”. For `CCOC(=O)c1cnc(COc2ccccc2Cl)[nH]c1=O`, the Potency was “inactive”. For `CC(C)(C)c1nnc(NC(=O)C2c3ccccc3Oc3ccccc32)s1`, the Potency was “inactive”. For `COCCN1C(=O)N[C@@H](c2ccccc2)C(C(=O)OC)=C1C`, the Potency was “inactive”. With `Cn1cc(/C=C/c2nc3ccccc3c(=O)n2-c2cccc([N+](=O)[O-])c2)c2ccccc21` the Potency was “inactive”. In the case of `CCc1cc(C(=O)c2ccc(OC)cc2)c(NC(=O)CN2CCN(C)CC2)s1`, the Potency is reported as “inactive”. For `CC(C)(C)c1cc(C(=O)NN)n(Cc2ccc(Cl)cc2Cl)n1`, the Potency was “inactive”. For `O=S(=O)(Nc1ccccc1N1CCOCC1)c1ccc(Cl)s1`, the Potency was “inactive”. In the case of `Cc1ccc(C(=O)O)cc1S(=O)(=O)NCC1CCCO1` (configuration not stated), the Potency is reported as 3.98 µM (active).
